Hits are enriched below; roughly 10% of the tested compounds scored in any of these assays.
PNC assembly inh: blocks assembly of the perinucleolar compartment. PC3M PTB-GFP, PNC prevalence imaging, 16 h; stronger effect = lower value. activity change (PNC), negative = inhibition, % at 10 µM. 140,000 compounds, 3.1% hits;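 active = readout at or below -70, meaning at least 70% loss of cells showing the perinucleolar compartment, a nuclear body marking cancer cells; inconclusive = readout between -30 and a set limit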
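PC3M cells stably expressing PTB-GFP, 750–1000 cells/well, treated 16 h at 37 °C with compound (23 nl of library stock), in duplicate. After paraformaldehyde fixation and Hoechst stain, imaged at 20x; PNC prevalence scored by image analysis.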
ALOX12 inhib: 12-hLO (ALOX12) enzyme inhibition. P18054. purified 12-hLO, xylenol orange hydroperoxide absorbance. Potency, µM (series often up to 57.1 µM), hits mostly inhibitors. 150,000 compounds, 0.12% hits. AID 1452; active = well fitted inhibition curve with a large enough effect; inconclusive = small, poorly fitted or top-dose-only effect; also: nearly all actives have a fitted effect of over 55% in size
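Purified human 12hLO (150 nM final) was preincubated with compounds for 15 min at room temperature in 25 mM Hepes pH 7.0, 0.01% Triton X-100, then reacted with 40 uM arachidonic acid for 30 min. Hydroperoxide was detected with ferrous iron/xylenol orange.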
ALDH1A1 block: ALDH1A1 (human) enzyme inhibition | P00352 | Purified ALDH1A1, NADH fluorescence, propionaldehyde substrate | Potency, µM (series often up to 75.3 µM), most hits filed as inhibitors | 220,000 compounds, 7.3% hits
LMNA splice mod: modulators of lamin A splicing; 200,000 compounds, 0.01% hits; HeLa LMNA splicing GFP/RFP minigene ratio, 48 h; Potency, µM (highest dose often 46.1 µM), actives largely listed as inhibitors; active = well fitted inhibition curve with a large enough effect in the signal ratio, with a control signal flat, not every such curve was filed as active; inconclusive = small, poorly fitted or top-dose-only effect, or effect the other way, or a change in a side signal; the % refers to the signal ratio
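S3 HeLa cells stably expressing lamin A-EGFP splicing minigene plus DsRed2, 600 cells/well, 48 h compound exposure at 37C. Laser-scanning cytometry; analysed as GFP (500-530 nm)/RFP (575-640 nm) total intensity ratio; 0.5% DMSO vehicle.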
HPGD block: HPGD (human) dehydrogenase inhibition | purified HPGD, NADH fluorescence kinetic, PGE2 substrate | P15428 | 150,000 compounds, 4.3% hits | Potency, µM, most hits filed as inhibitors
Target sequence (P15428 whole entry, looked up): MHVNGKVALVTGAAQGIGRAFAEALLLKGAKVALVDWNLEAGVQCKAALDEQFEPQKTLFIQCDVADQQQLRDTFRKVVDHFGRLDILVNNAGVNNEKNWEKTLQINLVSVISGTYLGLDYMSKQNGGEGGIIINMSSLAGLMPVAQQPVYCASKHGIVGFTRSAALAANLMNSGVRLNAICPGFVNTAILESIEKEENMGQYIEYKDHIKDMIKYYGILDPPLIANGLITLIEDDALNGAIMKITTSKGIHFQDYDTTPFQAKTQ
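NADH formation kinetics: reaction with 30 uM PGE2 and 1 mM NAD+ (final), 20 nM enzyme, Tris-HCl pH 8 with Tween 20, after 15 min compound preincubation at room temperature. Fluorescence change, last versus first of five reads.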
Numbers stand for hits; n = inactive; u = inconclusive; x = no result given; [ ] = another dose, or the depositor's remark. Unless noted, calls follow the shape of the dose curve; as a rule, active = well fitted inhibition curve with a large enough effect (not every such curve was filed as active); inconclusive = small, poorly fitted or top-dose-only effect, or another doubt; inactive = no such curve, though single readings can be large or run the other way.

SMILES	PNC assembly inh	ALOX12 inhib	ALDH1A1 block	LMNA splice mod	HPGD block
CCC1=NN2C(=N)/C(=C\c3cccn3-c3cccc(Cl)c3)C(=O)N=C2S1	x	x	1.78µM	u	x
O=C1c2ccccc2C(Nc2ccc3c(c2)OCO3)N1Cc1ccc2c(c1)OCO2 (centres undefined)	n	n	u	u	u
COC(=O)c1sccc1N/N=C/c1ccc(OC)c(OC)c1OC	u	n	u	u	u
O=C(N/N=C/c1ccc(OC(=O)c2cccs2)cc1)c1ccc(F)cc1	n	n	n	n	n
COc1ccc(CCNC(=O)c2cc(C)nc3c2c(C)nn3-c2ccccc2)cc1OC	x	x	x	n	x
CC(C)Cn1c(-c2ccc(Br)o2)n[nH]c1=S	n	n	10µM	u	n
O=C(/C=C/c1ccc(-c2ccccc2[N+](=O)[O-])o1)c1ccc(Br)cc1	u	n	7.1µM	u	n
CN(C)S(=O)(=O)c1ccc(=S)[nH]c1	x	x	1µM	n	x
CCn1c(=O)c2c(nc3n2CCN3c2ccc(OC)cc2)n(C)c1=O	x	x	x	n	x
C=C1c2ccccc2O[C@H](C(=O)OCC)[C@@H]1CC(C)(C)c1ccccc1	x	n[0.00818 µM]	n	x	n
C/C(=N/Nc1ncc(C(F)(F)F)cc1Cl)c1ccncc1	x	x	39.8µM	x	x
COCCSc1ncnc2c1oc1nc3c(cc12)COC(C)(C)C3	x	x	6.3µM	x	x
COc1ccc(CNC(=S)Nc2ccc(OC)cc2)cc1	n	n	u	n	n
Cc1c(Cl)cccc1NC(=S)NC(=O)CCN1C(=O)c2ccccc2C1=O	n	n	u	n	n
CC1(C)CC(=O)c2sc(NC(=O)CN3C(=O)CCC3=O)nc2C1	n	n	u	n	u
C=CCOCCN1C(=O)C2C3C=CC(C2C1=O)C1C2C(=O)N(CCOCC=C)C(=O)C2C31 (centres undefined)	x	x	14µM	n	x
CC1=C(C(=O)Nc2ccccn2)C(c2ccc(Cl)cc2)NC(=S)N1 (centres undefined)	x	x	3.5µM	x	x
Cc1ccc(-n2ncc(C(=O)NCCc3ccsc3)c2C2CCN(C(=O)OC(C)(C)C)CC2)cc1C	x	x	x	n	x
Cc1ccc(-c2noc(C(C)NS(=O)(=O)c3ccc(C)cc3)n2)cc1 (centres undefined)	x	x	x	n	x
CN1CCN(C(=O)c2ccc(CN3CCOCC3)cc2)CC1	-93	n	n	n	n
COc1ccc(-c2nc3cc(NC(=S)NC(=O)Cc4ccccc4)ccc3o2)cc1	n	n	11µM	n	n
Nn1c(Cc2cccc3ccccc23)nnc1SCc1ccc(Cl)c(Cl)c1	u	n	u	u	2.8µM
O=C(Nc1cc(S(=O)(=O)Nc2ccc(Cl)cc2)ccc1N1CCCCC1)c1ccc(F)cc1Cl	u	n	32µM	u	u
CCOc1ccccc1C(=O)Nc1ccccc1-c1ccccc1	n	n	u	n	n
COc1ccc(N(C)S(=O)(=O)c2cccc(C(=O)N(C)Cc3ccc(C)o3)c2)cc1	x	x	10µM	u	x
SMILES	PNC assembly inh	ALOX12 inhib	ALDH1A1 block	LMNA splice mod	HPGD block
CCn1ncc(C2=NOC(C(=O)NCc3ccc(Cl)cc3)C2)c1C (centres undefined)	-82	n	n	u	n
Cc1ccccc1Cn1c(CN2CCc3ccccc3C2)nc2c1c(=O)n(C)c(=O)n2C	n	n	31.6µM	u	n
CCOC(=O)COc1ccc2ccccc2c1/C=C/[N+](=O)[O-]	n	n	12.6µM	u	3.55µM
CC(Oc1ccc(-c2ccccc2)c(F)c1)c1ccn(S(=O)(=O)c2ccc(F)cc2)n1 (centres undefined)	-100	n	n	u	n
O=S(=O)(c1ccccc1)c1nc(-c2ccco2)oc1N1CCOCC1	n	n	n	n	n
CCCOc1ccc(N2C(=O)CC(N(CCC)C(=O)CCC(=O)O)C2=O)cc1 (centres undefined)	n	n	n	n	n
O=C(CSc1nc2c([nH]c3ccccc32)c(=O)n1-c1ccccc1)N1CCCC1	x	x	x	n	x
Cc1ccc(S(=O)(=O)N2CCC(C(=O)OC(C)C(=O)NCc3ccc4c(c3)OCO4)CC2)cc1 (centres undefined)	n	n	n	n	18µM
CCCCCCn1c(SCCCC)nc2c1c(=O)[nH]c(=O)n2C	n	n	n	n	n
CC(C(=O)NCCN1C(=O)S/C(=C\c2cccnc2)C1=O)N1C(=O)c2ccccc2C1=O (centres undefined)	-105	n	n	n	n
COC(=O)c1cc2ccc(OC)c(OC)c2c(=O)s1	n	n	n	n	n
CCOc1ccc(C(=O)Nc2cccc(C(=O)OCc3cc(=O)n4cc(C)sc4n3)c2)cc1	x	x	x	n	x
COc1cc2c(cc1OC)n(CC(=O)c1ccc(C)cc1C)c(=O)n1nc(CCn3nc(C)cc3C)nc21	x	x	x	n	x
COc1ccc(NC(=O)CN2CCN(CC(=O)Nc3ccc4c(c3)OCO4)CC2)cc1	u	n	6.3µM	n	n
O=C(CN1C(=O)NC2(CCc3ccccc32)C1=O)c1ccc2c(c1)OCCO2 (centres undefined)	n	n	n	n	n
COCCNc1ccnc(-c2c(C)noc2C)n1	x	n	n	n	n
CC(=O)Nc1cccc(NC(=O)c2sc3ncn(CC(=O)N4CCCCC4)c(=O)c3c2C)c1	n	n	0.89µM	n	n
COc1ccccc1NC(=S)N(Cc1ccc(C(=O)O)cc1)Cc1ccc(OC)c(OC)c1	x	x	n	n	x
CCN(CCCNC(=O)CCNC(=O)Cn1ccc2ccccc2c1=O)c1ccccc1	-94.3	n	u	n	n
O=C(CSc1nnc(-c2ccc(F)cc2)o1)Nc1ccc(S(=O)(=O)N2CCCCCC2)cc1	n	n	n	n	x
COc1ccc(C(=O)Nc2ccc(C3=NNC(=O)CC3C)cc2NC(=O)c2ccc(OC)cc2)cc1 (centres undefined)	x	x	2µM	n	x
Cc1cc(C)cc(Oc2ccccc2C=O)c1	n	n	n	n	n
Cc1sc(NC(=O)c2cccs2)c(C(N)=O)c1C	n	n	11µM	n	25µM
O=C1CSC(=Nc2cc(Cl)ccc2Cl)N1	n	n	n	n	10µM
CC1=NN(c2ccccc2)C(=O)/C1=C/c1ccc[nH]1	n	n	n	n	n
SMILES	PNC assembly inh	ALOX12 inhib	ALDH1A1 block	LMNA splice mod	HPGD block
O=C(N/N=C/c1cccc(O)c1)c1ccc(NC(=O)c2cccc([N+](=O)[O-])c2)cc1	x	x	n	n	x
COc1ccc(CN(C(=S)Nc2ccccc2)C2CC(=O)N(c3ccc(Cl)cc3)C2=O)cc1 (centres undefined)	n	n	7.1µM	u	n
COC(=O)c1ccc2c(=O)n(CCCN3CCOCC3)c(=S)[nH]c2c1	n	n	u	n	n
CCOC(=O)C1CCC(CN(Cc2ccc(OC)cc2)S(=O)(=O)c2ccc(F)c(C(=O)Nc3c(C)cccc3C)c2)CC1 (centres undefined)	x	x	x	n	x
Cc1ccccc1NS(=O)(=O)c1nnc(NC(=O)c2ccco2)s1	x	x	x	n	x
O=C(Cn1cnc2c(nnn2Cc2ccc(Cl)cc2)c1=O)NCc1ccco1	n	n	u	n	15.8µM
COc1ccc(CNc2ccc(C)c(C)c2)cc1	x	x	n	u	x
CN(C)c1ccc(C(CC(=O)O)NC(=O)c2ccc(Cl)cc2)cc1 (centres undefined)	n	n	18µM	n	n
O=C(Nc1sc2c(c1C(=O)O)CCC2)c1ccco1	n	n	n	n	22µM
CC1(C)OC(=O)C(=Cc2ccc[nH]2)C(=O)O1	x	x	16µM	x	x
COc1ccccc1C(c1nnnn1C(C)(C)C)N1CCN(C(=O)c2ccco2)CC1 (centres undefined)	n	n	25µM	n	n
O=C(NC(NNc1ccc([N+](=O)[O-])cc1)(C(F)(F)F)C(F)(F)F)c1ccc(F)cc1	n	n	u	u	32µM
